PubChem BioAssay (NCI)
This is part of a sample that, as a whole, favours compounds with a hit. Of some 79,000 tested, about 15% had one in any assay. A number with no mark means an inactive call. Active and inactive are the calls of the source. Rule as the data show it: active = growth inhibition above about 70%; inactive = the rest.

Assays:
[1] = NCI Yeast Anticancer Drug Screen. Data for the rad50 strain (AID 155);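 also: 0% = growth of vehicle-only cultures of the same strain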; details: S. cerevisiae rad50 strain growth inhibition; at 50.0 µM; active compounds read high
Outline: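 DNA repair mutant yeast, compound exposure, growth read-out; inhibition is taken relative to vehicle.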

[2] = NCI Yeast Anticancer Drug Screen. Data for the mec2-1 strain (AID 157); details: S. cerevisiae mec2-1 strain, at 50.0 µM, active compounds read high
Outline: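 mec2-1 yeast strain, carrying an alteration in DNA damage repair or cell cycle control, was exposed to compounds; growth inhibition was measured relative to vehicle-treated controls.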

[3] = NCI Yeast Anticancer Drug Screen. Data for the sgs1 mgt1 strain (AID 161);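 also: 0% = growth of cultures given vehicle only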; details: S. cerevisiae sgs1 mgt1 strain, at 50.0 µM, active compounds read high
Outline: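 Yeast cells carrying a defined DNA-repair defect were exposed to test compounds. Growth inhibition was measured relative to vehicle-treated controls.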

[4] = NCI Yeast Anticancer Drug Screen. Data for the cln2 rad14 strain (AID 165);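 also: 0% = growth equal to vehicle treated cultures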; details: S. cerevisiae cln2 rad14 strain, at 50.0 µM, active compounds read high
Outline: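 Yeast carrying cln2 and rad14 alterations (cell cycle control and DNA damage repair) were exposed to compounds. Growth inhibition was measured against vehicle-treated controls.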

[5] = NCI Yeast Anticancer Drug Screen. Data for the bub3 strain (AID 167); details: S. cerevisiae bub3 mutant strain, at 50.0 µM, active compounds read high
Outline: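 In this screen, a yeast mutant lacking normal mitotic checkpoint function is challenged with compound. Relative growth versus vehicle gives the inhibition value.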

[6] = NCI Yeast Anticancer Drug Screen. Data for the mlh1 rad18 strain (AID 175); details: S. cerevisiae mlh1 rad18 strain growth inhibition; at 50.0 µM; active compounds read high
Outline: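 Growth inhibition of the yeast strain was measured after compound exposure and expressed relative to vehicle-treated controls. The strain carries defined defects in DNA damage repair.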

| SMILES | growth inhibition [1] | growth inhibition [2] | growth inhibition [3] | growth inhibition [4] | growth inhibition [5] | growth inhibition [6] |
| --- | --- | --- | --- | --- | --- | --- |
| CC(=O)Nc1cc2c(cc1[N+](=O)[O-])-c1ccc([N+](=O)[O-])cc1C2=O | 3.9% | 4.4% | 5.8% | 3.2% | 13% | -9.8% |
| COc1ccc(C(O)C(C)(C(=O)O)c2ccccc2)cc1 (stereo unspecified) | 2.95% | 2.25% | 4.6% | -6.35% | -5.05% | 8.55% |
| CC(=O)OCCc1ccccc1C#N | 7.35% | 9.05% | 9.3% | -11.1% | -4.25% | 11.9% |
| CCOc1c(N2CCOCC2)c(=O)c1=O | 11.6% | -19.4% | 5.7% | 6.65% | 30.9% | 5.95% |
| NC(=O)C(CCCCNc1c(C(=O)O)cc([N+](=O)[O-])cc1[N+](=O)[O-])NC(=O)c1ccccc1 (stereo unspecified) | 14.4% | -6.05% | -19.1% | -7.95% | -2% | 28.8% |
| COC(=O)/N=c1\cc(N2CC=CCC2)nc(N)n1O | -5.85% | -10.7% | -21.2% | 18.9% | -10.8% | 5.4% |
| O=C(OC1CCCC1)c1ccccc1 | 5.3% | 9.9% | -26.1% | -29.1% | -10.2% | -2.2% |
| CCNC(=S)OC1CCC2(C)C(=CCC3C2CCC2(C)C(C(C)CCC(CC)C(C)C)CCC32)C1 (stereo unspecified) | -1.7% | 6.6% | -11.6% | -24.4% | -1.55% | -23.8% |
| CC(C)=CCCC(=O)C(c1nc2nnc(N)n2[nH]c1=O)c1nc2nnc(N)n2[nH]c1=O | 13.3% | 13.6% | -1.95% | 17.8% | 1.6% | -7.55% |
| CCOC(CN=CC1CCC=CO1)OCC (stereo unspecified) | 10.9% | -5.35% | 2.85% | -1.55% | -1.5% | 6.65% |
| CC(C)c1cccc(C(C)C)c1NC(=O)Nc1cccc(C(F)(F)F)c1 | -5.4% | -11.1% | 1.45% | 8.3% | 10.2% | 3.85% |
| CCCC1(C)OCC(CCl)O1 (stereo unspecified) | -41.6% | -28.4% | -14.6% | -13.2% | -18.3% | 0.15% |
| CC1=C(/C=C/C(O)CC(O)(C(F)(F)F)C(F)(F)F)C(C)(C)CCC1 (stereo unspecified) | 38% | 20.8% | 18.9% | 43.2% | 17% | 63.1% |
| CCCc1c(O)ccc(C)c1C | 14.6% | 2.5% | 1.1% | -36.2% | -7.35% | 32.4% |
| c1ccc(-c2ccc3c4ccccc4ccn23)cc1 | 9.2% | -4.1% | 8.9% | 17.7% | 12.7% | 23.9% |
| O=[N+]([O-])c1cc2c(c3nonc13)OCCCCO2 | 5.95% | 25.5% | 47.4% | 23.2% | 23.7% | 77% (active) |
| Oc1c2c(c3cccc4cccc1c43)=Nc1ccccc1S2 | 0.25% | 3.2% | 6.4% | -23.6% | 3.3% | 7.1% |
| COc1c(C)c2nc3ccccc3[nH]c2c2c(=O)ccnc12 | -3.8% | -29.6% | -12.4% | 14.8% | -21.9% | 46.1% |
| CCCCC1(C#Cc2ccccc2)Sc2ccccc2N1C (stereo unspecified) | -9.9% | -8.45% | 9.25% | -21.9% | -7.9% | 2.25% |
| Cc1cc(C)c(CN(C)C)c(CC(O)c2ccccc2)c1 (stereo unspecified) | 10.8% | -5.95% | 7.4% | -15% | 3.45% | -1.95% |
| CCn1c2ccccc2c2c3ncc4cccn4c3ccc21 | 10.8% | -6.95% | 19.4% | 14.4% | 7.95% | 27.8% |

| SMILES | growth inhibition [1] | growth inhibition [2] | growth inhibition [3] | growth inhibition [4] | growth inhibition [5] | growth inhibition [6] |
| --- | --- | --- | --- | --- | --- | --- |
| CC(=O)CC(=O)CCC(=O)O | 30.9% | -20.2% | -0.25% | 7.1% | 13.9% | 32.8% |
| CC(=O)OCC1OC(n2cc(CBr)nn2)C(OC(C)=O)C(OC(C)=O)C1OC(C)=O (stereo unspecified) | 0.3% | 4.9% | -24.1% | -13.6% | 1.7% | -19.9% |
| CCCCN(CCCC)C(C)=O | -45.1% | -4.85% | 17.1% | -35% | 5.15% | -8.2% |
| COC1=C(OCc2ccccc2)C(=O)OC1C(O)CO (stereo unspecified) | -3.1% | 11.4% | 0.5% | -1.3% | -7.55% | -12% |
| CCCCNC(=S)/N=C/c1c(O)cc(C)oc1=O | -16.6% | -25.9% | -24.1% | 2.25% | -14.6% | 2.75% |
| CC(=O)NCS(=O)(=O)O | -25.3% | -13.4% | -0.9% | -34% | -12.3% | -9.55% |
| CC(=O)OCC(CBr)(CBr)COC(C)=O | 8.85% | -41.4% | -6.05% | -102% | -20.8% | 23.1% |
| CCN(CC)CC1CCCCN1CC(=O)N1c2ccccc2NC(=O)c2ccccc21 (stereo unspecified) | -6.85% | -3.25% | 5.25% | -6.1% | -1.9% | 5.95% |
| CCC(C(C)=O)C(C)=O | -46.2% | -71.5% | -43.5% | -24.2% | -56.6% | -34.4% |
| N#CC1CCCCC(=O)N1 (stereo unspecified) | 3.55% | 2.2% | -2.05% | -3.6% | -1.2% | -1.55% |
| C=Cc1ccc(C)[n+](C[Si](C)(C)O[Si](C)(C)C[n+]2cc(C=C)ccc2C)c1 | -18.9% | -11.1% | -26.1% | -4.2% | -10.8% | 9% |
| COc1cc(N=Nc2ccc(N)nc2N)c(OC)cc1N=Nc1ccc([N+](=O)[O-])cc1 | 12.6% | 23% | 1.8% | 21.6% | 9.4% | 27.1% |
| COC(=O)C1CC2c3[nH]c4ccccc4c3CCN2C1 (stereo unspecified) | -4.85% | -8.25% | -17.1% | -11.4% | -4.1% | -10.5% |
| O=C(NC(=O)c1cc(-c2ccccc2)n[nH]1)c1ccccc1 | -71.5% | -10.1% | -14.4% | -6.3% | -20.4% | -10.8% |
| CCC(C(O)c1ccc(Cl)cc1)[N+](=O)[O-] (stereo unspecified) | 29.9% | 21.7% | 35.9% | 3.05% | 4.65% | 43.7% |
| COC(=O)N/N=C/c1c[nH]c2ccccc12 | -5.15% | -17.6% | -9.65% | -97% | -17.4% | -24.6% |
| CSc1ccc(NC(=O)NNP(=S)(Oc2ccc(C(C)(C)C)cc2)Oc2ccc(C(C)(C)C)cc2)cc1 | -10.7% | -18.1% | 0.5% | 13.8% | -5.75% | -6.2% |
| CN(C)C=NCCN1CCOCC1 | 9.3% | 15.1% | 26.8% | 5.55% | -7.1% | -47.6% |
| CC(C)COC(=N)c1ccccc1C1(O)CCCCC1 | -19.9% | -10.1% | -9.5% | -18.8% | 0.6% | -17.6% |
| N#Cc1c(-c2ccccc2)cn2c1[nH]c(=O)c1ccccc12 | 4% | -6.65% | 11.2% | 5.45% | -17.9% | 1.05% |
